Reference: the supplement of paper PMC6555819

Columns and labels:
Experiment in all cases: PBM binding z-score (relative to random genomic background probes); higher = stronger binding; sequences stand for … in GC…GCGATTGACAGCGTAGAATGAAGG
[1] = tested on: RARb homodimer (NR concentration 270 nM)
Outline: (§1)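 Antibodies against each partner of ligand-free nuclear receptor dimers (one per run) detected binding on custom Agilent 4×180K protein-binding microarrays after 1 h incubation. The double-stranded probes had 34-nt variable regions carrying direct-repeat seeds, single-nucleotide variants, half-site ablations and random human genomic background sequences. Binding z-scores, from regression-normalized fluorescence, use the random background probes as reference.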

[2] = tested on: RARg:RXRa (NR concentration 270 nM, RXRa partner concentration 90 nM)
Outline: as §1

[3] = tested on: RARg homodimer (NR concentration 270 nM)
Outline: as §1

[4] = tested on: RXRa DBDmut IVT, anti-RXR (DBD mutation: RXRa K156A/R161A, NR concentration 90 nM)
Outline: as §1

[5] = tested on: RXRa homodimer (NR concentration 180 nM)
Outline: as §1

[6] = tested on: THRa:RXRa (NR concentration 90 nM, RXRa partner concentration 90 nM)
Outline: as §1

[7] = tested on: THRa homodimer (NR concentration 90 nM)
Outline: as §1

[8] = tested on: VDR homodimer (NR concentration 270 nM)
Outline: as §1

Sequence	PBM binding z-score [1]	PBM binding z-score [2]	PBM binding z-score [3]	PBM binding z-score [4]	PBM binding z-score [5]	PBM binding z-score [6]	PBM binding z-score [7]	PBM binding z-score [8]
CGTCCAAGGTCATAGGAGGTCAGTTAAGACAGAT	5.16	6.57	7.05	4.09	6.19	5.3	3	4.11
CCGACTGGGGCATAATGTTACCATAAGCCAGCCC	-0.153	0.0195	0.3	-0.127	0.021	-0.493	-0.413	-0.295
ACTATTAGTTGATACGAGGGCAACCGATAGGTTG	1.59	1.03	0.921	1.04	0.536	2.55	0.673	0.979
CCTTACGGGTGACTGACAGGTTATAGCATTTGGA	0.601	1.07	0.559	0.115	0.941	0.72	-0.154	-0.209
GCTCGGAGGACAAGGCCAGAGCTTTGTCCGTAGA	0.141	-0.322	-0.004	-1.09	-1.17	0.254	-0.595	-0.801
CCTACTGGGCGAAAGGTCATTGATTCCAATGCTC	4.3	5.19	4.82	1.01	5.76	2.95	0.374	2
CCTCCTGGGCCATCAGGTCATTGATATCAACGTT	2.47	1.98	1.71	-0.401	1.15	3.04	3.09	1.18
